Where a name gives a salt, the structure may show the parent alone.
test system: MARIMO; assay: cell viability relative to vehicle control; higher = less cytotoxic; conditions: 10 µM; SRSF2 genotype: SRSF2 wt/wt
Procedure, shortened: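 Mutant clones made by CRISPR editing and their isogenic wild-type counterparts, from four leukaemia lines, were exposed to a single 10 µM dose of each library compound for 48 h. The supernatant was then removed and CellTiter-Glo luminescence was read. Viability was reported as percent of the on-plate vehicle control.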

Structure (SMILES) | cell viability [%]
CCN(CCCc1ccccc1)CCCc1ccccc1 [Alverine Citrate] | 83.8
CC(=O)OCC(=O)[C@@]12N=C(C)O[C@@H]1C[C@H]1[C@@H]3CCC4=CC(=O)C=C[C@]4(C)[C@H]3[C@@H](O)C[C@@]12C [Deflazacort (Calcort)] | 109
CS(=O)(=O)Nc1ccc([N+](=O)[O-])cc1OC1CCCCC1 | 95.3
O=C(/C=C/c1ccc(O)c(O)c1)O[C@@H]1C[C@](O)(C(=O)O)C[C@@H](O)[C@H]1O [Chlorogenic acid] | 108
Nc1ncnc2c1ncn2C1OC(COP(=O)(O)OP(=O)(O)O)C(O)C1O (stereo unspecified) | 90.7
C[C@@H]1Cc2c([nH]c3ccccc23)[C@@H](c2c(F)cc(/C=C/C(=O)O)cc2F)N1CC(C)(C)F | 104
O=C(c1ccccc1)c1ccc2nc(NC(=O)c3csc(C4CCN(c5ncnc6ccsc56)CC4)n3)[nH]c2c1 | 37.5
CC(C)NCC(O)c1ccc(O)c(O)c1 (stereo unspecified) [Isoprenaline hydrochloride] | 100
O=C(Nc1ccc(Br)cc1)c1c(O)cccc1O [Resorantel] | 39.3
Nc1ccn([C@@H]2O[C@H](CO)[C@@H](O)[C@H]2O)c(=O)n1 [Cytidine] | 89.9
O=C1[C@H]2CCCC[C@H]2C(=O)N1CCCCN1CCN(c2nsc3ccccc23)CC1 [Perospirone hydrochloride] | 82.3
COc1cc(C(=O)NS(=O)(=O)c2ccccc2C)ccc1Cc1cn(C)c2ccc(NC(=O)OC3CCCC3)cc12 [Zafirlukast (Accolate)] | 110
CCn1cc(C(=O)O)c(=O)c2cc(F)c(N3CCNCC3)nc21 [Enoxacin (Penetrex)] | 111
COc1ccc(S(=O)(=O)N(C(C)=O)c2ccccc2/C=C/c2cc[n+]([O-])cc2)cc1 | 8.02
Cc1cncc(CN2CCC(=C3c4ccc(Cl)cc4CCc4cccnc43)CC2)c1 [Rupatadine Fumarate] | 54.1
C/C(=C\C(=O)OCCCCCCCCC(=O)O)C[C@@H]1OC[C@H](C[C@@H]2O[C@H]2[C@@H](C)[C@H](C)O)[C@@H](O)[C@H]1O [Mupirocin calcium] | 97.9

Structure (SMILES) | cell viability [%]
O=C1[C@H](CC[C@H](O)c2ccc(F)cc2)[C@@H](c2ccc(O)cc2)N1c1ccc(F)cc1 [Ezetimibe (Zetia)] | 91
Cc1cc(F)c(C(=O)Nc2cccc(-c3nncn3C(C)C)n2)cc1-n1cnc(C2CC2)c1 [Selonsertib (GS-4997)] | 72.1
COc1cc(C(C)=O)ccc1O [Apocynin (Acetovanillone)] | 110
COc1cc2c(cc1OC)[C@@H](Cc1ccc(Oc3cc(C[C@@H]4c5cc(OC)c(OC)cc5CCN4C)ccc3O)cc1)N(C)CC2 [Dauricine] | 15.1
c1ccc2c(CCNc3ccc(Nc4ccncc4)cc3)c[nH]c2c1 | 44.4
O=C(O)c1ccc(Br)c(O)c1 [4-Bromo-3-hydroxybenzoic acid] | 110
CC(=O)NC[C@H]1CN(c2ccc(N3CCOCC3)c(F)c2)C(=O)O1 [Linezolid (Zyvox)] | 92.5
C[C@H]1[C@H](C)CC[C@]2(C(=O)O)CC[C@]3(C)C(=CC[C@@H]4[C@@]5(C)CCC(=O)C(C)(C)[C@@H]5CC[C@]43C)[C@H]12 [Ursonic acid] | 19
CN(C)C(=O)c1ccc(S(=O)(=O)c2ccc(NC(=O)C(C)(O)C(F)(F)F)c(Cl)c2)cc1 (stereo unspecified) | 58
CC(=O)O[C@H]1CC(=O)OC(C)(C)[C@@H]2CC(=O)[C@]3(C)[C@H](CC[C@@]4(C)[C@@H](c5ccoc5)OC(=O)[C@H]5O[C@]543)[C@@]12C [Nomilin] | 105
CC(=O)N1CCC(Nc2cc(C(=O)NC[C@H](O)CN3CCc4ccccc4C3)ncn2)CC1 | 103
NCCCC[C@@H]1NC(=O)[C@@H](Cc2ccccc2)NC(=O)[C@H](CC(=O)O)NC(=O)CNC(=O)[C@H](CCCN=C(N)N)NC1=O [Cyclo (-RGDfK)] | 103
Cc1cc(Nc2ncc3c(n2)N(C)C(=O)N(c2cc(NC(=O)c4cccc(C(F)(F)F)c4)ccc2C)C3)n(C)n1 [Pluripotin (SC1)] | 21.8
c1ccc(NCc2ccc(CNc3ccccn3)cc2)nc1 | 91.9
O=c1cc(-c2ccc(O)c(O)c2)oc2c([C@@H]3O[C@H](CO)[C@@H](O)[C@H](O)[C@H]3O)c(O)cc(O)c12 [Orientin] | 97.3
